Screens (PubChem BioAssay)
D3 ag: qHTS of D3 Dopamine Receptor Agonist: qHTS. D3R DiscoveRx beta-arrestin cells, luminescence, 90 min. max activation, %. 410,000 tested, 0.58% active. AID 652048, 2013; in the data active = max activation above about 30%; note: 0% is about no effect
Target sequence (P35462 whole entry, looked up): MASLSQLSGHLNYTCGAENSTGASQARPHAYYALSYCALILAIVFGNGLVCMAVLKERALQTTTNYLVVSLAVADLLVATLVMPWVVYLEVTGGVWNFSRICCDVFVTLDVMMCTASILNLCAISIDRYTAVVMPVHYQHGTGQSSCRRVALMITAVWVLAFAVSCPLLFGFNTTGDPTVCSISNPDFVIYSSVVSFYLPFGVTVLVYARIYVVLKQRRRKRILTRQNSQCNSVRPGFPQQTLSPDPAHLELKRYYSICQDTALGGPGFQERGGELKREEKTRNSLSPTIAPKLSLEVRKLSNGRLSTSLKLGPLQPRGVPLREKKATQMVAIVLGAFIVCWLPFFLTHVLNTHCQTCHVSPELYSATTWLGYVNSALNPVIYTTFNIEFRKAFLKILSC
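Agonist-mode cell screen: cells plated at 1500/well and incubated overnight at 37 °C, then exposed to library compounds for 90 min at 37 °C. Detection reagent was added for 30–60 min at room temperature, and luminescence was read.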
D1 agonist: Allosteric Agonists of the Human D1 Dopamine Receptor: qHTS. D(1A) dopamine receptor (Homo sapiens), P21728. HEK293 T-REx D1 cells, calcium flux, agonist mode. activation, % at 2 µM. 360,000 tested, 1% active; in the data active = activation above about 30%; note: 0% is about no effect
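Tetracycline-induced HEK293 TREx D1 cells, force-coupled to calcium signalling, were dye-loaded with a no-wash calcium kit. Compound was pin-added after a 10 s baseline. Fluorescence was read kinetically at 1 cycle/s for 180 s, with calcium rises flagged as agonism.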
D3 antag: qHTS of D3 Dopamine Receptor Antagonist: qHTS; max response, negative = inhibition, %; D(3) dopamine receptor (Homo sapiens), P35462; D3R cells, DiscoveRx beta-arrestin luminescence, antagonist mode; hits give low values; 360,000 tested, 2.5% active; in the data active = max response below about -50%; note: % is set by controls: 0 for no effect and ±100 for the full control effect
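Cells expressing the human receptor were seeded at 1500 cells/well, incubated overnight at 37 degrees C in 5% CO2, then exposed to library compounds with dopamine controls for 90 minutes at 37 degrees C before luminescent detection.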
D1 PAM: Potentiators of Human D1 Dopamine Receptor: qHTS; D(1A) dopamine receptor (Homo sapiens), P21728; HEK293 TREx D1 cells, calcium flux, dopamine EC20 potentiation; potentiation, % at 10 µM; 360,000 tested, 0.036% active; in the data active = potentiation above about 30%; note: 0% is about no effect
D1 antag: Antagonist of Human D 1 Dopamine Receptor: qHTS | D(1A) dopamine receptor (Homo sapiens), P21728 | AID 504652, 2011 | HEK293 TREx D1 cells, calcium flux, dopamine EC80; hits give low values | 360,000 tested, 3.2% active | activity change, negative = inhibition, % at 10 µM; in the data active = activity change below about -30%; note: % is set by controls: 0 for no effect and ±100 for the full control effect
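Antagonism measured as reduced calcium response to an EC80 dopamine addition following 180 s compound pre-read; cells were inducible HEK293 Trex D1 plated overnight at 30 C, read kinetically at 1 cycle/sec.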
* = called active by the depositor; ? = inconclusive; . = no result shown. The list is not random: actives were taken first. Their share in the collection is about 6%.

SMILES	D3 ag	D1 agonist	D3 antag	D1 PAM	D1 antag
COCCCNC(=S)NC1CC2CCC(C1)N2Cc1ccccc1 (stereo not drawn)	-18.9	1.8	-59.6*	0.3	-1.5
CCOC(=O)C1(Cc2cccc(Cl)c2)CCCN(C(=O)c2cn[nH]c2)C1 (stereo not drawn)	2.1	-0.1	-3.6	-0.6	-0.6
COc1ccc(-n2nc(C(=O)Nc3cccc(Cl)c3)c3c4ccccc4n(C)c3c2=O)cc1Cl	8.7	1.7	.	1.6	-32.5*
CCOC(=O)c1c(/N=C/C2=C(O)CCCC2=O)sc(C)c1C	3.1	-1.3	3.4	4.9	-21.7
Cn1c2ccccc2c2cnn(CC(=O)Nc3ccccc3F)c(=O)c21	-11.0	4.1	.	5.5	27.6
CCCNC(=O)C1(C)CCCN(Cc2ccc(C)cc2)C1 (stereo not drawn)	-9.8	.	?	.	.
O=C(Nc1ccc(Cl)cc1)Nc1ccc2c(c1)N1CCN=C1S2	-5.3	10.9	-0.9	-7.5	0.2
O=C(NNC(=S)NC(=O)c1ccc(F)cc1)c1ccncc1	-11.9	.	0.0	.	.
CCN(CC(=O)Nc1ccccc1C(F)(F)F)CC(=O)c1[nH]c(C)c(C(C)=O)c1C	1.7	.	-5.4	.	.
Clc1ccc(C2CC(c3ccco3)n3ncnc3N2)cc1Cl (stereo not drawn)	1.8	14.3	-57.8*	-6.3	-11.3
COc1ccc(CNC(=O)Cn2c(=O)nc(-c3ccccc3F)c3cc(Cl)ccc32)cc1	8.4	-0.5	.	1.6	-0.1
O=C(Nc1ccc(Cl)cc1)C(Cl)C(=O)c1ccccc1 (stereo not drawn)	-29.3	8.5	-52.3*	4.5	1.8
CC1=CC(C)(C)n2c(O)c(C3=NC(=S)NC3=O)c3cc(OC(=O)c4cccc5ccccc45)cc1c32	-15.8	4.2	-57.7*	-3.0	24.0
COc1cc(C)ccc1OCCSc1nc2ccc(NC(=O)c3ccc(F)cc3)cc2s1	5.7	1.2	.	-0.8	-2.8
CCC(Sc1nc2cc(OC)c(OC)cc2c(=O)n1CCc1ccc(OC)c(OC)c1)C(=O)NCCOC (stereo not drawn)	7.8	0.5	42.9	-7.2	-30.1*
O=C(Nc1ccc(F)cc1)C(c1cc2ccccc2o1)N1CCN(C(=O)c2ccco2)CC1 (stereo not drawn)	-8.0	.	0.0	.	.
Cc1ccc(-c2nn(CC(=O)NCc3ccccc3)c3c2cnc2ccc(F)cc23)cc1C	-6.6	4.8	.	-4.9	-10.7
COc1ccc(CC(=O)NCCN2CCOCC2)cc1	-1.5	6.7	9.6	1.2	3.7
Cc1ccc2c(c1)N(CC(=O)N1CCCC1)C(=O)c1cccnc1O2	-1.6	4.3	-85.8*	-2.2	1.9
O=C(CN1CCCC1)N1CCCc2ccccc21	-12.6	-0.2	?	3.8	-2.5
COn1c(-c2ccccc2)nc2ccc(Cl)cc21	23.0	3.0	31.0	-7.4	-64.9*
COc1ccc(Cc2nnc(NCCO)[nH]c2=O)cc1	33.5*	1.9	5.8	-2.8	3.0
O=C(CCC1CCN(C(=O)c2ccco2)CC1)NCc1ccc(F)cc1	-6.5	0.3	-4.0	-15.1	-49.9*
O=C(c1ccco1)N1CCN(C2CCCC2)CC1	-3.8	0.6	-74.2*	-3.1	3.0
CCC(C)NC(=O)Cn1c(=O)n(-c2ccc(OC)c(OC)c2)c(=O)c2ccccc21 (stereo not drawn)	5.1	-0.1	.	-0.2	-7.4
SMILES	D3 ag	D1 agonist	D3 antag	D1 PAM	D1 antag
CN1CCN(c2oc(-c3ccccc3)nc2S(=O)(=O)c2ccc(Br)cc2)CC1	-35.8	0.7	-67.1*	-14.5	20.5
COc1ccc(C(=O)Nc2nc3nc(C)c(Cl)c(=O)n3[nH]2)cc1	11.4	3.5	.	1.6	4.7
S=c1[nH]nc(-c2ccc3ccccc3n2)n1-c1cc(Cl)cc(Cl)c1	3.6	41.4*	-1.0	-11.3	-25.7
Brc1ccc2nc(-c3ccco3)c(Cc3ccsc3)n2c1	-0.9	.	7.5	.	.
CSc1ccc(/C=C/C(=O)OCC(=O)N2CCN(S(=O)(=O)c3ccc(C)cc3C)CC2)cc1	5.2	11.6	23.3	-2.9	-33.1*
Cc1cn([C@H]2C[C@H](O)[C@@H](/C=C/C(=O)NCc3ccccc3)O2)c(=O)[nH]c1=O	-1.3	.	-5.7	.	.
c1ccc(COc2ccc(-c3cc4nc(NCCN5CCOCC5)ccn4n3)cc2)cc1	2.1	.	12.6	.	.
CCCCCC1Nc2cc(C(F)(F)F)c(S(N)(=O)=O)cc2S(=O)(=O)N1 (stereo not drawn)	-0.3	.	.	.	.
CCC(NC(=O)c1cc(COc2cc(C)c(Cl)c(C)c2)on1)c1ccncc1 (stereo not drawn)	-1.4	35.7*	6.7	-4.4	65.3
CCC(=O)Nc1ccc2nc3c(=O)n(C)c(=O)n(C)c3nc2c1	3.6	1.4	.	-0.2	10.5
Cc1cc(F)ccc1-c1cc(C(=O)NCc2cccs2)[nH]n1	-21.7	.	-77.0*	.	.
C/C(=N\NC(=O)c1ccc(Cl)c(Cl)c1)c1ccccn1	-11.9	4.3	?	-1.8	-38.0*
FC(F)(F)c1cccc(Nc2c3c(nc4ccc(Cl)cc24)CCC3)c1	0.7	5.4	.	-0.7	-32.0*
O=c1[nH][nH]c2c1[C@H](c1ccc(F)cc1)O[C@H](C1CCCCC1)C2	0.9	.	7.6	.	.
OCC[C@@H]1C[C@H](O)[C@@H](O)[C@]2(OCc3ccc(CO)cc32)O1	-14.5	.	-63.6*	.	.
CC(NC(=O)COC(=O)C1CCN(c2ccc(C(F)(F)F)cn2)CC1)c1ccc(F)cc1 (stereo not drawn)	-2.0	8.5	-16.6	-0.5	6.2
CC(=O)Nc1cc(-c2cccc(CO)c2)cn2c(-c3ccc(F)cc3)cnc12	0.2	.	14.9	.	.
COc1cc(NC(=O)CN2Cc3ccccc3C2=O)cc(OC)c1OC	8.1	-1.9	.	-1.1	-23.0
CCOC(=O)CC(NC(=O)CCc1c(C)nc2cc(-c3ccccc3)nn2c1C)c1ccc(C)cc1 (stereo not drawn)	-12.9	11.1	.	-6.8	-12.8
CC1(C)CC[C@]2(C(=O)O)CC[C@]3(C)C(=CC[C@@H]4[C@@]5(C)CC[C@H](O[C@@H]6O[C@H](C(=O)O)[C@@H](O)[C@H](O[C@@H]7OC[C@H](O)[C@H](O)[C@H]7O)[C@H]6O)C(C)(C)[C@@H]5CC[C@]43C)[C@@H]2C1	-22.1	.	-62.8*	.	.
COc1cc(CN2C[C@@H](CO)O[C@@H](n3cnc4c(Nc5ccccc5)ncnc43)C2)cc(OC)c1OC	3.1	.	25.2	.	.
O=C(NCc1ccco1)/C(=C\c1ccccc1)NC(=O)c1ccccc1	14.5	5.0	12.5	.	4.5
O=C(CSc1ccc(S(=O)(=O)N2CCOCC2)cn1)Nc1ccc(F)c(F)c1	1.0	20.7	-1.1	-1.9	-57.2*
Cc1cc(OCCCn2c(CCNC(=O)C3CCCCC3)nc3ccccc32)ccc1Cl	-16.2	44.3*	.	-3.7	-29.9
O=C(CCc1nc2ccccc2c(=O)[nH]1)NCc1ccco1	-5.4	3.9	10.1	0.1	-3.1
CCO[C@@H]1OC(C(=O)N2CCOCC2)=C[C@H](C2CC2)[C@H]1CCCO	5.5	-5.2	11.1	4.3	2.4
